Results as given in PubChem BioAssay AID2315 (National Center for Advancing Translational Sciences (NCATS), 2010).
Where “and” joins values, the source holds several entries; their conditions need not be identical. Equal values may be shown once. Out of some 290,000 compounds screened, about 27,000 (9.3%) were called active. Many of the other results were omitted from the sample, so actives are more common in it than they were. Values without a mark were called inactive. Cut-off read from the data, not from the text of the source: active = inhibition mostly above about 28% (no sharp cut-off); inactive = mostly below about 43%.

Assay: A qHTS for Small Molecule Inhibitors of Shiga Toxin; note: 0% is about no effect
Conditions: Vero cells, Shiga toxin protein synthesis inhibition reporter; at 38.7 µM, stronger effect = higher value

Structure (SMILES)	inhibition
CC(=N\NC(=O)c1cc(Br)ccc1O)/C(=N/O)C(=O)Nc1ccccc1	27.5%
C/C(=N\NC(=O)c1nc(C)cc(C)n1)c1ccccc1	86.5% (active)
CCN1C(=O)C(CC(=O)Nc2cc(C)ccc2C)SC1=Nc1ccc(S(N)(=O)=O)cc1 (centres undefined)	28.8%
CCOc1ccc2nc(C(=O)N3CCCC(C)C3)sc2c1 (centres undefined)	129% (active)
Cn1c(N2CCOCC2)c(C=O)c2ccccc21	-1.16%
CCOc1ccc2[nH]c(C(=O)N/N=C/c3cccc(OC)c3OC)cc2c1	14%
CCN1C(=NCCc2cccnc2)N[C@@H](c2ccccc2)C(C(=O)OC)=C1C	-1.87% and -4.64%
CC(=O)c1sc(N/N=C/c2ccc(C(C)C)cc2)nc1C	69.3% (active)
CN(C)CCCN(C(=O)c1ccc(S(=O)(=O)N2CCCCCC2)cc1)c1nc2ccc(Br)cc2s1	0.697%
Cc1ccc2cc(C#N)c(SCC(=O)NCC3CCCO3)nc2c1C (centres undefined)	-7.12%
O=C(c1ccccc1F)N1CCN(S(=O)(=O)c2ccc(Br)cc2)CC1	-11.4%
COc1ccc(-n2c(O)c(C(C)=Nc3ccc4c(c3)CCC4)c(=O)[nH]c2=O)cc1	-5.66%
CN1CCc2ccccc2C1Cc1ccccc1NC(=O)c1sc2ccccc2c1Cl (centres undefined)	-2.62%
CCc1cc2c(=O)c(-c3ccon3)c(N)oc2cc1OC	82.2% (active)
O=C(CN1CCN(c2ccccc2)CC1)Nc1ccc(F)cc1	2.65%
COc1ccccc1CNS(=O)(=O)c1c(C)[nH]c(C)c1C(=O)N1CCCCC1	2.2%
O=C(CCS(=O)(=O)c1ccccc1)NC1CCCC1	55.4% (active)
Oc1ccc2ccccc2c1N=Nc1nccs1	13.9%
CCNC(=O)CC1C(=O)N(c2ccc(OC)cc2)C(=O)N1CCOC (centres undefined)	-7.39%
CCCCCC(O)(CCN1CCCCC1)c1ccccc1 (centres undefined)	-8.74%
Cc1csc(SCC(=O)Nc2sccc2C#N)n1	34%
COc1ccc(Cc2nc(-c3ccccn3)no2)cc1OC	56.5% (active)
O=C(Nc1ccon1)c1sc2ccccc2c1Cl	88% (active)
CCS(=O)(=O)n1nc(-c2ccccc2)nc1SCc1ccccc1	115% (active)

Structure (SMILES)	inhibition
CCOC(=O)C1(Cc2cccc(OC)c2)CCCN(S(=O)(=O)c2cccnc2)C1 (centres undefined)	-9.17%
CS(=O)(=O)N1CCN=C1SCc1ccc(F)cc1	9.38%
O=C(Nc1ccc(Cl)cn1)c1cnn2cccnc12	85.1% (active)
Cc1ccc(C(=O)N2CCC(n3nccc3NC(=O)Nc3cccc(F)c3)CC2)cn1	-8.38%
CCn1cc(CCC(=O)NCc2ccc(F)cc2)c2ccccc21	-4.61%
COc1ccc(N2CCN(C(=O)/C(C#N)=C/c3ccccc3)CC2)cc1	33.9%
Cc1ccc(C(=O)NC(=S)NCc2cccnc2)cc1	56% (active)
CSc1ccccc1OCc1cc(C(=O)N2C[C@H]3CC[C@H]2C3)no1	108% (active)
Cc1cc(C)nc(Nc2cc([N+](=O)[O-])ccc2C)n1	-5.77%
O=C(CSc1nc2ccccc2o1)N1c2ccccc2Sc2ccc(Cl)cc21	-8.96%
CCc1cccc(NC(=O)CCCN2C(=O)C(c3ccccc3)Oc3cccnc32)c1 (centres undefined)	-2.72%
CC1=C(C(=O)OCC2CCCCC2)C(c2ccc(F)cc2)NC(=O)N1 (centres undefined)	-7.87%
Nc1nonc1-n1nnc(C(=O)N/N=C/C2CCCCC2)c1-c1ccccc1	-3.16%
O=C(NCCc1c[nH]c2ccccc12)c1cccc(Br)c1	22.8%
O=C(c1c(Cl)cccc1Cl)N1CCN(c2cccc3[nH]ccc23)CC1	-6.91%
CS(=O)(=O)Nc1cccc(-c2cn3ccccc3n2)c1	87%
Cc1cccn2c(=O)c3cc(C(=O)NC4CCCCC4)sc3nc12	-2.1%
O=C(Nc1cccc(NC(=O)c2cccc(F)c2)c1)c1ccccc1	21.2%
C=CCN(CC=C)S(=O)(=O)c1ccc(C(=O)Nc2sc3c(c2C(N)=O)CCCCC3)cc1	-0.928%
CCOc1ccccc1Nc1ccc2nonc2c1[N+](=O)[O-]	-7.22%
Cn1ccc(=Nc2ccc(NC(=O)c3ccc(N=c4ccn(C)c5ccc([N+](=O)[O-])cc45)cc3)cc2)cc1	-0.904%
O=C(NCCc1ccccc1)Oc1ccc(Cl)cc1	62.7% (active)
O=C(COC(=O)c1ccccc1)Nc1ccccc1Sc1ccccc1	-9.76%
COc1ccc(NC(=O)C(C)SCc2ccccc2)cc1 (centres undefined)	40.5%

Structure (SMILES)	inhibition
O=C(c1ccc[nH]c1=S)N1CCN(S(=O)(=O)c2ccc(Br)cc2Cl)CC1	-6.76%
COc1ccc(NC(=O)N2CCCC2C(=O)NCc2ccccc2Cl)cc1 (centres undefined)	-3.06%
Cc1ccc(S(=O)(=O)N/N=C(\c2ccccc2)C2CC2)cc1	-3.31%
COc1cc(NS(=O)(=O)c2ccc(NC(=S)NC(=O)c3ccccc3)cc2)nc(OC)n1	-2.7%
O=C(CSc1ccsc1[N+](=O)[O-])N1CCCCC1	6.79%
CCOc1cc(C2C(C(=O)c3ccco3)=C(O)C(=O)N2Cc2ccccc2)ccc1O (centres undefined)	-8.41%
COc1ccc(O)c(/C=N/N=C/c2cccc([N+](=O)[O-])c2)c1	1.13%
CC(C)CC(CC(C)C)=NNC(=O)c1ccc(CSc2nncn2C)cc1	16%
CC(=O)c1c(C)[nH]c(C(=O)OCC(=O)NCCC(C)C)c1C	-4.2%
Cc1c(Cl)cccc1NC(=O)CCC(=O)N/N=C/c1ccco1	4.7%
Cc1ccc(SCC(=O)c2cc(C)c(OC(=S)N(C)C)c(C)c2)cc1	37.1%
O=C(CCC1CCN(C(=O)c2cccc(Cl)c2F)CC1)Nc1ccccc1	-32%
CC(=O)Cc1nsc(NC(=O)c2ccc(COc3ccc(C)cc3)o2)n1	-9.97%
CCCCOC(=O)c1[nH]c(C)c(C(=O)OC)c1C	94.4% (active)
CS(=O)(=O)N(CC(=O)N1CCOCC1)c1cccc(Cl)c1Cl	1.97%
CCN(CC)S(=O)(=O)c1ccc(C(=O)N2CCN(C3=NS(=O)(=O)c4ccccc43)CC2)cc1	16.6%
COc1ccc(N2CCN(C(=O)CSc3nc4cc(OC)c(OC)cc4cc3C#N)CC2)cc1	18.6%
CCc1cc(C(c2ccccc2OC)N2CCOCC2)c(NC(=O)c2ccccc2)s1 (centres undefined)	33.3%
CC1CCCCN1CCCNc1ccc(C(CC(N)=O)NC(=O)c2ccccc2)cc1[N+](=O)[O-] (centres undefined)	-3.52%
Cc1ccc(OC(=O)c2cc3ccccc3o2)cc1	27.5%
CSc1ccccc1NC(=O)c1cc(C2CC2)on1	19.8% (active)
COc1ccccc1CN(C)C(=O)c1cc2ccccc2o1	5.75%
NC(=S)N/N=C/c1coc2cc(Cl)ccc2c1=O	5.66%
O=C(CN1C(=O)c2cccc3cccc1c23)Nc1ccccc1	-7.35%

Structure (SMILES)	inhibition
O=C(CSCc1ccccc1)Nc1ccccc1	50.8% (active)
CC(C)c1ccc(/C=C/C(=O)NNC(=O)c2cccnc2)cc1	0.769%
CC(=O)Nc1ccc(NC(=O)CC2CCCC2)cc1	48.2% (active)
CCn1c(SCC(=O)Nc2nccs2)nnc1-c1ccncc1	-7.47%
COc1ccccc1/C=N\Nc1cc(C)nc(-n2nc(C)cc2C)n1	-8.59%
O=C(NCCc1ccccc1)c1ccc(NC2=NC3CS(=O)(=O)CC3S2)cc1 (centres undefined)	3.05%
Cc1ccccc1NC(=O)CSc1ccc2nnc(-c3ccccn3)n2n1	15.7%
CCc1ccc2c(c1)C(c1ccc([N+](=O)[O-])cc1)=NNC(c1ccccc1)=N2	31.4%
Cc1nc(Cl)cc(N/N=C/c2ccccc2)n1	47.5%
Oc1ccc(CNc2ccccc2O)cc1	120% (active)
CCCC(=O)n1nc(-c2ccccc2)nc1N	17.2%
O=C(N/N=C/c1sc(N2CCCCC2)nc1-c1cccs1)c1cccnc1	-9.51%
Cc1ccc(S(=O)(=O)N(CC(=O)Nc2cccnc2)c2ccc(Br)cc2)cc1	-36.9%
CN(CCc1ccccn1)C(=O)c1ccc(OC2CCN(Cc3ccccn3)CC2)cc1	16%
CC(C)(C)Nc1nc(-c2ccccn2)nc2ccccc12	-14.9%
Cc1ccc(N/N=C2\COC(C)(C)CC2=O)cc1	101% (active)
Cc1ccc(S(=O)(=O)N(CC(O)CN2CCCCC2)c2cccc([N+](=O)[O-])c2)cc1 (centres undefined)	-3.58%
O=C(CCN1C(=O)c2ccncc2C1=O)Nc1ccc2c(c1)OCCO2	13.6%
CCC(C)NC(=O)C1c2ccccc2C(=O)N1Cc1ccccc1 (centres undefined)	-8.49%
CN(C)c1ccc(/C=C/C(=O)c2ccc(O)cc2)cc1[N+](=O)[O-]	48.8% (active)
COc1ccc(N2CCN(C(=O)c3cccs3)CC2)cc1	41.6%
OC(COc1ccc2ccccc2c1)CN1CCOCC1 (centres undefined)	26.8% (active)
